Measured values as given in ChEMBL document CHEMBL1157539, “Thousands of chemical starting points for antimalarial lead identification” (Nature, 2010).

Tested on: Plasmodium falciparum
Assay: GSK_TCMDC: Inhibition of Plasmodium falciparum 3D7 in whole red blood cells, using parasite LDH activity as an index of growth. Test compounds present at 2uM
Assay type: functional

Inhibition, 90%:
CCC(CC)(Cc1ccccc1)NC(=O)[C@H](CC(C)C)Nc1ccc(C#N)c2ccccc12.O=C(O)C(F)(F)F, CCCCCCc1ncc(-c2cc3cc(O)c(-c4ccccc4)cc3oc2=O)s1, Cc1cc(-c2cccc(CNCCc3ccc(Cl)cc3)c2)cnc1N.Cl

Inhibition, 83%:
C=CCc1cc(Cc2cnc(N)nc2N)cc(CCC)c1OC

Inhibition, 99%:
OC1(C(F)(F)F)CC(c2ccccc2)=NN1c1nncc(-c2ccccc2)n1 (configuration not stated), CN(C)CCCN1C(=O)c2[nH]nc(-c3ccc(Cl)cc3O)c2C1c1ccc(Cl)cc1 (configuration not stated)

Inhibition, 96%:
O=C(NC1CCCCN(Cc2ccccc2O)C1)c1ccc(Cl)c(Cl)c1.O=C(O)C(F)(F)F (configuration not stated), CCCCC(CCCC)CN1C(=O)C(c2ccccc2)(c2ccccc2)N=C1N.O=CO

Inhibition, 98%:
O=C(O)C(F)(F)F.O=[N+]([O-])c1cccc(CNCC2CCN(CCc3ccccc3)CC2)c1, O=C(O)C(=O)O.Oc1ccccc1CN1CCN(C(c2ccccc2)c2ccccc2)CC1, Cc1ccccc1C1CCN(C2CCC(NC(=O)c3ccc(-c4cc(C(F)(F)F)nn4C)s3)CC2)CC1 (configuration not stated)

Inhibition, 95%:
O=C(CN1CCN(C(C(=O)Nc2cc(C(F)(F)F)ccc2Cl)c2ccccc2)CC1)NC1CC1 (configuration not stated), Br.CC(C)(C)c1ccccc1OCCCON1C(=N)N=C(N)NC1(C)C, CCOP(=O)(OCC)c1ccc(OC)c(-c2ccc[nH]2)c1

Inhibition, 92%:
Cc1ccc(N2C(=O)C3C(C2=O)C2(c4ccccc4)C(=O)C3(c3ccccc3)C(c3ccccc3)=C2c2ccccc2)cc1 (configuration not stated), CCOc1ccc(C=CC(=O)Nc2ccc3nc(N4CCOCC4)cc(C)c3c2)cc1OC, OC(c1nnc(S)n1-c1ccccc1)C(O)c1nnc(S)n1-c1ccccc1 (configuration not stated), Cc1cc(C(=O)Nc2ccc3c(ccn3C3CCCN(Cc4ccc(C(F)(F)F)cc4F)CC3)c2)no1 (configuration not stated)

Inhibition, 94%:
COc1c(C2=CCN(CCCCNC(=O)c3ccc(-c4ccc(C#N)cc4)cc3)CC2)ccc2c1CCCC2

Inhibition, 93%:
CC(C)(C)c1ccc(NC(=O)c2cccc(CN3CCCN(CC4CCCCC4)CC3)c2)cc1.O=C(O)C(F)(F)F

Inhibition, 89%:
Cc1nc2c(-n3cc(Cn4ccnc4)c4ccccc43)ncnc2n1-c1ccc(Cl)cc1Cl, Cc1nn(-c2ccccc2)nc1C(=O)NC1CCN(CCNC(=O)c2ccc(Cl)c(Cl)c2)CC1.O=C(O)C(F)(F)F

Inhibition, 100%:
Cc1cccc2nc(-c3ccc(-c4cccc(CNCCCN5CCCC5=O)c4)s3)[nH]c12.O=C(O)C(F)(F)F, Cc1cc(N[C@@H](Cc2ccccc2)C(=O)NC2CCCC2)nc(Nc2ccccc2)n1.O=C(O)C(F)(F)F, COc1ccccc1CCNc1nc(C)cc(N[C@@H](Cc2ccccc2)C(=O)NCCOc2ccccc2)n1.O=C(O)C(F)(F)F, NCC1CCCN1Cc1ccc(-c2cccc(-c3nc4cc(F)ccc4[nH]3)c2)cc1.O=C(O)C(F)(F)F (configuration not stated), Fc1ccccc1-c1cc(Nc2ccncc2)nc(-c2cccnc2)n1, CCn1c2ccccc2c2cc(C=NN=c3cc(C)[nH]c4ccccc34)ccc21, CC1CCCN(C(=O)C(C)Nc2cc(Cl)ccc2N2CCOCC2)C1 (configuration not stated), Cl.N=C(NCCCCC1CCCCC1)c1cccc(C(=N)NCCCCC2CCCCC2)n1, COc1cccc(CNC(=O)c2ccnc(-c3cccc(CN(C)C4CCN(C)CC4)c3)c2)c1.O=C(O)C(F)(F)F, Cl.O=C(c1cccc(COc2ccc3c(c2)CCN(C2CCCC2)CC3)c1)N1CCN(c2ccncc2)CC1, NC1=NC(c2ccccc2)(c2ccccc2)C(=O)N1C1CCCCC1.O=CO, O=C(Nc1ccc(OC(F)(F)F)cc1)NC1CCN(c2ccnc3ccccc23)CC1.O=C(O)C(F)(F)F, C[C@@H](CNc1ccnc(Nc2ccc3[nH]c(=O)[nH]c3c2)n1)c1ccccc1

Inhibition, 97%:
CCCNCc1ccc(-c2ccc(CN(CCOC)C(=O)c3ccc([N+](=O)[O-])c(C)c3)cc2)nc1.O=C(O)C(F)(F)F, CC[C@H](C)CNC(=O)c1ccnc(-c2cccc(CN3CCC(N4CCCC4)CC3)c2)c1.O=C(O)C(F)(F)F
